Bioassay records from PubChem.
aSyn UTR act – Activators via SNCA 5'UTR binding, MLPCN. 7.1% of 300,000 active. AID 1814. alpha-synuclein 5'UTR reporter, activators screen. activity score, % (tested at 7.5 µM), hits read low; in the data active = activity score below about -60%
Active calls of the source: *. The list is a sample of the results.

How did CC(C)(C)C(=O)/C=C/c1ccc(Oc2ccccc2)cc1 do in these assays?
aSyn UTR act: -155.5*

Results for CNC(=O)c1cc(C(=O)c2ccc(Cl)cc2)c[nH]1 ?
aSyn UTR act: -63.9*

What do the screens show for `CCCn1c(O)c(N=Nc2ccc3ccccc3n2)c2ccccc21`?
aSyn UTR act: -176.6*

Results for COc1cc(CN2CCC(C(=O)NCC(C)(C)CN(C)C)CC2)ccc1OCc1ccccc1 ?
aSyn UTR act: -67.3*

How did CN1CCN(/N=C/c2ccc(Cl)c(Cl)c2)CC1 do in these assays?
aSyn UTR act: -144.7*

What do the screens show for `CCOc1ccc2nc3cc(NCc4ccc(OC)cc4)ccc3c(N)c2c1`?
aSyn UTR act: 108.6

Results for c1ccc2c(c1)[nH]c1c3ccccc3sc21 ?
aSyn UTR act: -138.2*

How did COc1ccccc1/C=C/c1nc2ccccc2c(=O)o1 do in these assays?
aSyn UTR act: -106.9*

What do the screens show for `COc1ccc(S(=O)(=O)N2Cc3ccccc3CC2C(=O)Nc2nccs2)cc1` (stereo not given)?
aSyn UTR act: -157.6*

How did CCc1ccc2[nH]c(=O)c(CN(CCN(CC)CC)C(=O)Nc3ccccc3OC)cc2c1 do in these assays?
aSyn UTR act: -62.5*

What do the screens show for `CCOC(=O)c1sc(N/N=C/c2ccccc2)nc1C`?
aSyn UTR act: -207.1*

Results for CN(C)c1ccc(C2C3CCCc4ccccc4C3=NN2C)cc1 (stereo not given) ?
aSyn UTR act: -134.2*

Results for O=C(COC(=O)C1COc2ccccc2O1)NC(=O)NC1CCCC1 (stereo not given) ?
aSyn UTR act: -72.5*

How did COc1ccc2cc(C(=O)C3CCCN(C(=O)CCc4ccccn4)C3)ccc2c1 (stereo not given) do in these assays?
aSyn UTR act: -92.6*

How did O=C(CSCC(=O)N1CCCCC1)Nc1nc(-c2ccc(Cl)s2)cs1 do in these assays?
aSyn UTR act: -118.1*

How did COc1ccc(CCNC(=O)Nc2ccccc2[N+](=O)[O-])cc1 do in these assays?
aSyn UTR act: -130.0*

Results for N#C/C(=C/C=C/c1ccccc1)C(=O)Nc1ccccc1 ?
aSyn UTR act: -108.6*

How did COc1ccc(/C=C2\SC(=S)N(CCC(=O)NC3C=CS(=O)(=O)C3)C2=O)cc1 (stereo not given) do in these assays?
aSyn UTR act: 66.4

What do the screens show for `CC(C)(C)CC(=O)Nc1nnc(CCc2ccccc2)s1`?
aSyn UTR act: -113.5*

Results for COC(=O)c1nc(NC(=S)NC(=O)c2cccs2)sc1C ?
aSyn UTR act: -80.5*

What do the screens show for `Cc1cc(O)cc(O)c1-c1onc(C(F)(F)F)c1-c1cscn1`?
aSyn UTR act: -78.5*

Results for CN(C)c1cccc(C(=O)NNC(=S)NC2CCCC2)c1 ?
aSyn UTR act: -63.7*

Results for CC1CCN(C(=O)c2ccc3ccccc3c2)CC1 ?
aSyn UTR act: -151.7*

How did CCOc1ccc(-c2cc(C(=O)N/N=C(\C)c3cccnc3)c3ccccc3n2)cc1 do in these assays?
aSyn UTR act: -91.7*

Results for CN1C2CCC1/C(=C\c1ccccc1)C(=O)/C2=C\c1ccccc1 ?
aSyn UTR act: -185.1*

What do the screens show for `C/C=C/c1ccc(OCC(=O)OCc2csc(Nc3ccc(C)cc3)n2)c(OC)c1`?
aSyn UTR act: -176.8*

Results for BrC(=C\c1ccccc1)/C=N/N1CCN(c2ccccn2)CC1 ?
aSyn UTR act: -70.4*

How did Nc1c(-c2ccc3c(c2)OCCO3)oc2ccccc2c1=O do in these assays?
aSyn UTR act: -144.6*

What do the screens show for `CCOCCCNC(=O)c1cc2c(=O)n(CC)c3ccccc3c2s1`?
aSyn UTR act: -79.9*

How did Cc1ccc(NC(=O)CNCc2cccs2)cc1Br do in these assays?
aSyn UTR act: -84.7*

Results for CCOc1ccc(N=C2NC(=O)S/C2=C\c2ccc(N(C)C)cc2)cc1 ?
aSyn UTR act: -128.8*

Results for O=C(CN1CC(=O)Oc2ccccc21)OCC(=O)c1cccc(Br)c1 ?
aSyn UTR act: -65.6*

How did O=C(CSc1nnc(-c2ccccn2)o1)Nc1cccc(Cl)c1 do in these assays?
aSyn UTR act: -194.0*

How did Cc1ccc(C(=O)COC(=O)c2cccc(NC(=O)c3ccc([N+](=O)[O-])cc3[N+](=O)[O-])c2)cc1 do in these assays?
aSyn UTR act: -161.7*

How did CCCCc1nnc(NC(=O)C2=COCCO2)s1 do in these assays?
aSyn UTR act: -64.1*

Results for CCOC(=O)N/N=C1\CCc2ccccc21 ?
aSyn UTR act: -102.4*

Results for O=C(Cc1ccccc1)N/N=C/C=C/c1ccccc1[N+](=O)[O-] ?
aSyn UTR act: -83.1*

What do the screens show for `N#C/C(=C\Nc1ccc2c(c1)OCCO2)c1nc2ccccc2[nH]1`?
aSyn UTR act: -64.8*

What do the screens show for `Cc1cc(C)cc(C(=O)O/N=C(\N)c2ccc(Br)cc2)c1`?
aSyn UTR act: -82.7*

What do the screens show for `Cc1ccc(NC(=O)CSc2ccccc2NC(=O)c2ccccc2)cc1Cl`?
aSyn UTR act: -78.3*

How did Cc1cccc(N=C2NN=C(c3ccccc3F)CS2)c1C do in these assays?
aSyn UTR act: -101.7*
